The full data set covers some 7,900 targets. This sample favours those with a hit. About 0.6% of all pairs of compound and target were hits.
Key:
Assay in all cases: log2 fold change, soluble protein after heating vs DMSO (PISA); higher = thermal stabilisation; K562 cells, 10 uM, 30 min; active = over 0.2 and 3.5 SD of the protein, either way, in both replicates (recomputed)
[1] = compound: CC1=C(C=C(C=C1)NC(=O)C2=CC(=CC=C2)C(C)(C)C#N)NC3=CC4=C(C=C3)N=CN(C4=O)C
Summary of the method: (§1)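 K562 cells at 2×10^6 cells/mL were treated for 30 min with 10 μM compound, and aliquots were heated for 3 min over 48°C-58°C before pooling. Extraction used PBS with 0.5% NP-40 at 4°C, and soluble protein was the supernatant after 21,000xg for 90 min, measured by TMTpro 16plex LC-MS/MS with channel sums equalised. Thermal stability values, relative to control samples and from duplicates, are log2 fold changes.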

[2] = compound: CC1=C(C=C(C=C1)NC(=O)C2=CC(=CC=C2)N(C)C)NC(=O)C3=CC=C(C=C3)O
Summary of the method: as §1

[3] = compound: CC1=CC=C(C=C1)SC2=C3C=C(SC3=CN=C2)C(=O)N
Summary of the method: as §1

[4] = compound: CC1=NC(=CC=C1)C2=C(N=C(N2)C(C)(C)C)C3=CC4=NC=CN=C4C=C3
Summary of the method: as §1

Nexturastat A = compound: CCCCN(Cc1ccc(C(=O)NO)cc1)C(=O)Nc1ccccc1 [Nexturastat A]
Summary of the method: as §1

vemurafenib = compound: CCCS(=O)(=O)Nc1ccc(F)c(C(=O)c2c[nH]c3ncc(-c4ccc(Cl)cc4)cc23)c1F [vemurafenib]
Summary of the method: as §1

[5] = compound: CCCS(=O)(=O)Nc1ccc(F)c(C(=O)c2c[nH]c3ncc(Cl)cc23)c1F
Summary of the method: as §1

[6] = compound: CCCc1cc(C)[nH]c(=O)c1CNC(=O)c1cc(-c2ccnc(N3CCN(C)CC3)c2)cc2c1cnn2C(C)C
Summary of the method: as §1

givinostat = compound: CCN(CC)Cc1ccc2cc(COC(=O)Nc3ccc(C(=O)NO)cc3)ccc2c1 [givinostat]
Summary of the method: as §1

barasertib = compound: CCN(CCCOc1ccc2c(Nc3cc(CC(=O)Nc4cccc(F)c4)[nH]n3)ncnc2c1)CCOP(=O)(O)O [barasertib]
Summary of the method: as §1

[7] = compound: CC[C@@H]1C(=O)N(C)c2cnc(Nc3ccc(C(=O)NC4CCN(C)CC4)cc3OC)nc2N1C1CCCC1
Summary of the method: as §1

volasertib = compound: CC[C@@H]1C(=O)N(C)c2cnc(Nc3ccc(C(=O)N[C@H]4CC[C@H](N5CCN(CC6CC6)CC5)CC4)cc3OC)nc2N1C(C)C [volasertib]
Summary of the method: as §1

[8] = compound: CC[C@H](C)N1C=C(C2=C(C=C(C=C21)C3=CN=C(C=C3)N4CCNCC4)C(=O)NCC5=C(C=C(NC5=O)C)C)C
Summary of the method: as §1

epoxomicin = compound: CC[C@H](C)[C@@H](C(=O)N[C@@H]([C@@H](C)O)C(=O)N[C@@H](CC(C)C)C(=O)[C@]1(CO1)C)NC(=O)[C@H]([C@@H](C)CC)N(C)C(=O)C [epoxomicin]
Summary of the method: as §1

[9] = compound: CCn1c(C(=O)N(C2CC2)C2CC2)cc2c3c(ncn3C)c(Nc3cc(C)n(C)n3)nc21
Summary of the method: as §1

[10] = compound: CCn1cc(-c2ccnc3[nH]c(-c4cccc(CN(C)C)c4)cc23)c(-c2ccc(NC(=O)N(C)C)cc2)n1
Summary of the method: as §1

[11] = compound: CN(C)CC(=O)Nc1ccc2[nH]c(=O)c3ccccc3c2c1
Summary of the method: as §1

rosiglitazone = compound: CN(CCOC1=CC=C(C=C1)C[C@H]2C(=O)NC(=O)S2)C3=CC=CC=N3 (racemic) [rosiglitazone]
Summary of the method: as §1

[12] = compound: CN1C2=C(C3=C1C(=O)N(N=C3)CC4=CC(=CC=C4)N)SC(=C2)S(=O)C
Summary of the method: as §1

[13] = compound: CN1CCC(CNc2ccc3ncc(-c4cccc(OC(F)(F)F)c4)n3n2)CC1
Summary of the method: as §1

Measured: log2 fold change

PRKCG (UniProt P05129)
inactive: [1] 0.085 | [2] -0.117 | [3] -0.058 | [4] 0.021 | Nexturastat A -0.08 | vemurafenib -0.041 | [5] 0.034 | [6] 0.019 | givinostat -0.316 | barasertib -0.094 | [7] -0.253 | volasertib -0.062 | [8] 0.058 | epoxomicin 0.086 | [9] -0.078 | [10] -0.117 | [11] 0.058 | rosiglitazone 0.044 | [12] 0.093 | [13] -0.176

PRKACA (UniProt P17612)
inactive: [1] -0.002 | [2] -0.008 | [3] -0.023 | [4] 0.043 | Nexturastat A 0.099 | vemurafenib 0.015 | [5] 0.019 | [6] -0.019 | givinostat 0.006 | barasertib -0.008 | [7] -0.028 | volasertib -0.046 | [8] 0.068 | epoxomicin -0.072 | [9] -0.048 | [10] -0.058 | [11] 0 | rosiglitazone 0.033 | [12] -0.003 | [13] 0.085

PTTG1 (UniProt O95997)
Sequence of UniProt O95997 (O95997 whole entry, looked up): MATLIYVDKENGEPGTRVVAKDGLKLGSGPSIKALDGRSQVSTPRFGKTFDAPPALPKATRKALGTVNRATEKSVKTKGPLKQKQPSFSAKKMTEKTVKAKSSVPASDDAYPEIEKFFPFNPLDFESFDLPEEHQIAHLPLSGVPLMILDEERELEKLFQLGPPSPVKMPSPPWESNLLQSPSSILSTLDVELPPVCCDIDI
active: epoxomicin 0.293
inactive: [1] 0.007 | [2] -0.353 | [3] 0.02 | [4] -0.077 | Nexturastat A 0.098 | vemurafenib -0.081 | [5] -0.045 | [6] -0.021 | givinostat 0.068 | barasertib 0.023 | [7] 0.105 | volasertib 0.124 | [8] 0.008 | [9] 0.008 | [10] 0.057 | [11] -0.02 | rosiglitazone 0.008 | [12] 0.008 | [13] -0.092

PKN1 isoform 2 (UniProt Q16512)
Sequence of UniProt Q16512 (Q16512 whole entry, looked up): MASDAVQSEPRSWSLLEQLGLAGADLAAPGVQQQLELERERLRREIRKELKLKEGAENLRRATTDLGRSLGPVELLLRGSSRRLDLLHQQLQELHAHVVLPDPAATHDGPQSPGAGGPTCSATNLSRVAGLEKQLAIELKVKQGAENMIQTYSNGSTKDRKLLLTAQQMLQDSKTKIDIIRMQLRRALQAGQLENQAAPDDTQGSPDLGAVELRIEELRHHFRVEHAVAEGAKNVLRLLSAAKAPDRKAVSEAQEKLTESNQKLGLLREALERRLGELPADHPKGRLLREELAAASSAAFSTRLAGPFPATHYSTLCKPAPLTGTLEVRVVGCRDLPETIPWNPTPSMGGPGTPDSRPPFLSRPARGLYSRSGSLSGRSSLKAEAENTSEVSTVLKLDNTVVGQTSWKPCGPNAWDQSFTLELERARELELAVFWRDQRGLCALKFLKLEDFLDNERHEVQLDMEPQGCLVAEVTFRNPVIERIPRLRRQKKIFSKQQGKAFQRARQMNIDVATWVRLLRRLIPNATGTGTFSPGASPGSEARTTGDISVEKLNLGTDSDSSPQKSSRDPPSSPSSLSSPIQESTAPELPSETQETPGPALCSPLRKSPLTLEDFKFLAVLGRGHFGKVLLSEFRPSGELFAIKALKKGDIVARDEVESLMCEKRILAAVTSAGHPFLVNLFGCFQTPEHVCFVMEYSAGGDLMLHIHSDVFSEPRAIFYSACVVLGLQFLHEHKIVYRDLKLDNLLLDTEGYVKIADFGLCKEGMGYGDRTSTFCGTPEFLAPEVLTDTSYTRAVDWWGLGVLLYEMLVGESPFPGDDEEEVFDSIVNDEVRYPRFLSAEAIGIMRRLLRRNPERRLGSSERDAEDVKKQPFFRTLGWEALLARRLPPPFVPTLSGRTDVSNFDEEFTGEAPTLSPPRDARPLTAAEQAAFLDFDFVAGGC
active: [13] -0.772
inactive: [1] 0.01 | [2] 0.002 | [3] 0.019 | [4] 0.014 | Nexturastat A 0.053 | vemurafenib 0.023 | [5] 0.03 | [6] 0.022 | givinostat 0.059 | barasertib 0.03 | [7] 0.005 | volasertib -0.105 | [8] 0.084 | epoxomicin 0.014 | [9] -0.185 | [10] -0.038 | [11] 0.009 | rosiglitazone 0.06 | [12] -0.021

PCBP1 (UniProt Q15365)
Sequence of UniProt Q15365 (Q15365 whole entry, looked up): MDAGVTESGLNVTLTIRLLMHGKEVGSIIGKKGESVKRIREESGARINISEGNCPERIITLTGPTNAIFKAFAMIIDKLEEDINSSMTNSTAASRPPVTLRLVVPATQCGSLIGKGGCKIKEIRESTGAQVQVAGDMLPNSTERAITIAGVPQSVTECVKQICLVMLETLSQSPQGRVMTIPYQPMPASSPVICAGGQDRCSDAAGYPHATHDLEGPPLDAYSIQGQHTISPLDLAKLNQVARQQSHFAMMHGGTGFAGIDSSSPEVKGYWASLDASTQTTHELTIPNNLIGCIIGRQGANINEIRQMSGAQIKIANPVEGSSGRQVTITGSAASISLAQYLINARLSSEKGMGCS
active: volasertib -0.268
inactive: [1] 0.034 | [2] -0.037 | [3] 0.112 | [4] 0.067 | Nexturastat A -0.038 | vemurafenib 0.022 | [5] 0.097 | [6] -0.011 | givinostat 0.013 | barasertib 0.021 | [7] -0.1 | [8] 0.04 | epoxomicin 0.025 | [9] -0.065 | [10] 0.025 | [11] 0.039 | rosiglitazone 0.035 | [12] 0.009 | [13] -0.129

PIP4K2C (UniProt Q8TBX8)
Sequence of UniProt Q8TBX8 (Q8TBX8 whole entry, looked up): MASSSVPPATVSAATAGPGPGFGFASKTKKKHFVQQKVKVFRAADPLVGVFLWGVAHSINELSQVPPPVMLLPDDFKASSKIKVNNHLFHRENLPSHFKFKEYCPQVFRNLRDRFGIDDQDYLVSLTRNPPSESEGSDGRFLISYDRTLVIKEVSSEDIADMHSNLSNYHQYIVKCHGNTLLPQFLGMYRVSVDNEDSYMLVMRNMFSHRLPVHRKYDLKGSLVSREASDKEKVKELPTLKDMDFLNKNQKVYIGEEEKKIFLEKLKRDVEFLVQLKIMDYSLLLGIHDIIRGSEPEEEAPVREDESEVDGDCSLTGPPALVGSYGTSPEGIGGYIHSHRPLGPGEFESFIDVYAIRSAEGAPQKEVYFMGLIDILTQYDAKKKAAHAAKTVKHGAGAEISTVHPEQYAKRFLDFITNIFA
inactive: [1] -0.003 | [2] -0.06 | [3] 0.073 | [4] 0.007 | Nexturastat A -0.046 | vemurafenib -0.035 | [5] 0 | [6] -0.029 | givinostat -0.047 | barasertib -0.016 | [8] -0.096 | epoxomicin -0.022 | [9] 0.001 | [10] 0.05 | [11] -0.016 | rosiglitazone 0.046 | [12] 0.699 | [13] 0.384
active: [7] 1.12 | volasertib 1.19
